Experimental data: PubChem BioAssay AID2073 (Sanford-Burnham Center for Chemical Genomics, 2009)
Out of some 290,000 compounds screened, about 570 (0.2%) were called active. Roughly 1% stayed inconclusive and do not appear here. Cut-off read from the data, not from the text of the source: active = inhibition mostly above about 51% (no sharp cut-off); inconclusive = no clear call, values can overlap the other calls; inactive = mostly below about 53%. The list comes from a sample in which actives are over-represented; it also holds similar structures and randomly drawn compounds.

Target: Voltage-dependent N-type calcium channel subunit alpha-1B (Homo sapiens) (UniProt Q00975)
Assay: disruptors of CaV2.2 binding to Mint1 – biochemical, HTRF (AID 2073)
Details: HTRF protein-protein interaction, Mint1-CaV2.2, at 20 µM, stronger effect = higher value
[1] = measured here: average of repeat tests

Chain of Voltage-dependent N-type calcium channel subunit alpha-1B (Homo sapiens) (Q00975 whole entry, looked up): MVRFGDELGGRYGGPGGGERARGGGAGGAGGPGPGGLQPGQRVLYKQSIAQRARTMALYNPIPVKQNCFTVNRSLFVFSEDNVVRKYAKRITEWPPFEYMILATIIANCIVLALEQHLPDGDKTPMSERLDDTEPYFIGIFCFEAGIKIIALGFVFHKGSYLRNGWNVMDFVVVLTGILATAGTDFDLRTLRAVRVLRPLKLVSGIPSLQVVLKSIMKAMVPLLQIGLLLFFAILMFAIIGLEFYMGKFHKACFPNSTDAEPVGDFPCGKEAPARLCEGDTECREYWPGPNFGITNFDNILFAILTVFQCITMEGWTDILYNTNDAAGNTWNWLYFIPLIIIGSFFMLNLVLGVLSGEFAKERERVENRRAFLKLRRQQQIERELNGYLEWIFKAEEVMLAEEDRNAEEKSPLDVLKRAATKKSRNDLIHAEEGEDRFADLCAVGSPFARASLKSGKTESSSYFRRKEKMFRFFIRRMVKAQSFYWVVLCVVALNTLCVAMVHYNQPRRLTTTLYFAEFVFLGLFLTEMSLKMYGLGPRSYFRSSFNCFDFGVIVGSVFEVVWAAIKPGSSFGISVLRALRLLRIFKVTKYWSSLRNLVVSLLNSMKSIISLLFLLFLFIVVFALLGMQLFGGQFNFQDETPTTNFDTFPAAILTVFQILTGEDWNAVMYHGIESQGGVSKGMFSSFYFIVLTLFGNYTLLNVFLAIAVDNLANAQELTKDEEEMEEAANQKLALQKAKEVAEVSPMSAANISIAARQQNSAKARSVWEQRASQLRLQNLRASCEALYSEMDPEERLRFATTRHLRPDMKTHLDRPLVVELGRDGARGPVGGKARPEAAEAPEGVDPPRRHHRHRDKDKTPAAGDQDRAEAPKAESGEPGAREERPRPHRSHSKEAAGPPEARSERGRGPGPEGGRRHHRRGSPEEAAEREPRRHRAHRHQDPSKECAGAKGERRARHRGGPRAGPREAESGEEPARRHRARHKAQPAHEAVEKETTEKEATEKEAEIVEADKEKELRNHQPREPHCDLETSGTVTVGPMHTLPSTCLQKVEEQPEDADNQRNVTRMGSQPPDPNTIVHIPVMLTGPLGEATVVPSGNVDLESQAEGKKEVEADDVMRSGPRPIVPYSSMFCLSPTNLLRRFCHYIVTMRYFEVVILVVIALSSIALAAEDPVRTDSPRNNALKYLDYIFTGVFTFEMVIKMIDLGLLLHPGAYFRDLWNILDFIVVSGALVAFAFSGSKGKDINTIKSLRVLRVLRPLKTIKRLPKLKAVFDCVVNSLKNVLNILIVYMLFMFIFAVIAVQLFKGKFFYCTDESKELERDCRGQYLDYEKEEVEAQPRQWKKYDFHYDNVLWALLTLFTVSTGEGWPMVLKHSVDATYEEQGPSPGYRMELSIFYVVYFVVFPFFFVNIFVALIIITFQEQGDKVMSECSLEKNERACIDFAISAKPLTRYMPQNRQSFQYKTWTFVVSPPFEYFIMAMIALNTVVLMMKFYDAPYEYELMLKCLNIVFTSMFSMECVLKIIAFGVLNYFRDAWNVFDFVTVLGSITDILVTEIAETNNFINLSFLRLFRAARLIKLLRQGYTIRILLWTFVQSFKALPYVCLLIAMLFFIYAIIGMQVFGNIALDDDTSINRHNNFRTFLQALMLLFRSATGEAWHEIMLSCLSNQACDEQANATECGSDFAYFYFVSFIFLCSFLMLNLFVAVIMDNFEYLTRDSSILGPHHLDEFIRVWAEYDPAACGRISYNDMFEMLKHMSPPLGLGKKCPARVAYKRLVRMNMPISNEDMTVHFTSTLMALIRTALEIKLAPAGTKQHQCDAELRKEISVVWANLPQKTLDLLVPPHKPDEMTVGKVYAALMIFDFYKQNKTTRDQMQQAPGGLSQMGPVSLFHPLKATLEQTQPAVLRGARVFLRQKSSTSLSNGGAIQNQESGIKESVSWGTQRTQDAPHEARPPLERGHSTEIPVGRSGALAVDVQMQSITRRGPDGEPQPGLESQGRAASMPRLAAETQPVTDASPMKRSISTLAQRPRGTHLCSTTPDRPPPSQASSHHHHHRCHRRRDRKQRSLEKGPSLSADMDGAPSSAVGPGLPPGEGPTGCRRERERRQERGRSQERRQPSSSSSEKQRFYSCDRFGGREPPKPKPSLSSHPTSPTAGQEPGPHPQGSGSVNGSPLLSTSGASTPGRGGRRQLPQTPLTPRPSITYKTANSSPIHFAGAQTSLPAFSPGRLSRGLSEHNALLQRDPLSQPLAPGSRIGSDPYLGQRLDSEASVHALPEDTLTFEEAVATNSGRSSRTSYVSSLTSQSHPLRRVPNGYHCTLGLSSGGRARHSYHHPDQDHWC

Row | Compound | inhibition | inhibition [1] [%]
1 | COc1ccc2cc(C(c3nnnn3C(C)(C)C)N3CCc4ccccc4C3)c(=O)[nH]c2c1 (stereo unspecified) | 33% (inactive) | 
2 | O=C(Cc1n[nH]c(=O)c2ccccc12)NC(c1ccccc1)c1ccccc1 | 1.8% (inactive) | 
3 | Cc1c(C#N)c(O)[nH]c(=O)c1N=Nc1ccc(S(N)(=O)=O)cc1 | 1.4% (inactive) | 
4 | O=c1cc(/N=C/c2coc3c(ccc4ccccc43)c2=O)[nH]c(=S)[nH]1 | 52.9% (active) | 
5 | O=c1c2c3n(c(=O)nc2[nH]n1-c1ccccc1)CCCCC3 | 1.1% (inactive) | 
6 | O=[N+]([O-])c1ccc(Cl)c2c1C1C=CCC1C(c1ccccn1)N2 (stereo unspecified) | 79.5% (active) | 
7 | COc1ccc(CCc2nnc(CCC(=O)NCc3ccc4ncccc4c3)o2)cc1 | -2.5% (inactive) | 
8 | O=C(Nc1cccc(Cl)c1)Nc1nnc(-c2ccncc2)s1 | 56.2% (active) | 
9 | Cc1nsc(Nc2ccccc2)c1C#N | 36.6% (inactive) | 
10 | COc1ccc(C(=O)NCCCOc2cccc(NC(C)=O)c2)cc1 | 21.8% (inactive) | 
11 | Cc1ccc(-c2nc3ccccc3o2)cc1NC(=O)c1ccc2c(c1)OCO2 | -1.5% (inactive) | 
12 | O=C(COC(=O)CCC(=O)c1cccs1)NCc1cccs1 | -3.4% (inactive) | 
13 | Nc1cc([N+](=O)[O-])ccc1O | 2.9% (inactive) | 
14 | COc1ccc(/C=C2\SC(=N)N(c3nccs3)C2=O)cc1OC | 20.5% (inactive) | 
15 | CCC(=O)N1CC2(C)CN(C(=O)CC)CC(C)(C1)C2 | -2.6% (inactive) | 
16 | CCOC(=O)C1CCN(C(=O)Nc2ccc3nc(C)c(C)nc3c2)CC1 | 36% (inactive) | 
17 | Cc1nnc(N/N=C\c2ccc(-c3ccccc3[N+](=O)[O-])o2)n1N | 45% (inactive) | 
18 | CN(CCN1CCc2ccccc2C1)Cc1nc(-c2ccc3c(c2)OCO3)no1 | 2.5% (inactive) | 
19 | CN(N)c1nc(-c2ccccc2)cc(-c2ccccc2)n1 | -4.2% (inactive) | 
20 | O=c1nc2c(O)cccn2c2c1c(=O)[nH]c1ccccc12 | 66.4% (active) | 
21 | CC1=C(C(=O)O)N2C(=O)C(NC(=O)c3ccn(C)n3)C2SC1 (stereo unspecified) | -8.1% (inactive) | 
22 | Cc1ccccc1OCC(=O)OC(C(=O)c1ccccc1)c1ccccc1 (stereo unspecified) | 12.2% (inactive) | 
23 | CCOc1cc(C2CC(=O)N3CN(C4CCCCC4)CSC3=C2C#N)ccc1O (stereo unspecified) | 62.4% (active) | 
24 | Cc1ccc(N(C(=O)c2ccco2)C(C(=O)NC2CCCC2)c2cccnc2)cc1 (stereo unspecified) | -0.3% (inactive) | 
25 | Cc1cc(C)cc(Nc2nc(-c3ccc(S(=O)(=O)N4CCCC4)cc3)cs2)c1 | 67.2% (active) | 

Row | Compound | inhibition | inhibition [1] [%]
26 | Cc1ccc(NC(=O)Cn2nnc(C(=O)NCc3ccc4c(c3)OCO4)c2N)cc1 | 9.7% (inactive) | 
27 | CN(C)CCNc1c(N)c(=O)oc2ccccc12 | -16.1% (inactive) | 
28 | Cc1ccc(C2=CSC3=NNC4(CCCCC4)NN23)cc1 | 8.9% (inactive) | 
29 | COc1cc(C2Nc3cccc4cccc(c34)N2)cc(OC)c1OC(C)=O | 77.3% (active) | 
30 | Cc1[nH][nH]c(=O)c1C(c1ccc(-c2ccc(Cl)cc2Cl)o1)c1c(C)[nH][nH]c1=O | 2% (inactive) | 
31 | Oc1ccc(Br)cc1CNc1cnc2ccccc2c1 | 13.6% (inactive) | 
32 | O=C(CN1C2CCCC1CC(NC(=O)c1ccccc1)C2)Nc1ccccc1 (stereo unspecified) | 8.3% (inactive) | 
33 | COc1ccc(S(=O)(=O)Nc2ccccc2Cl)cc1NC(C)=O | 1.4% (inactive) | 
34 | COc1ccc(-c2ccc(C(=O)O)o2)c([N+](=O)[O-])c1 | 59.6% (active) | 
35 | Cc1ccc(S(=O)(=O)N2CCN(CCNC(=O)C(=O)NCc3ccccc3)CC2)cc1 | -2.1% (inactive) | 
36 | CC1(C)Cc2nc3sc(C(=O)O)c(N)c3cc2CS1 | 54.6% (active) | 
37 | CCOC(=O)c1sc2nc3c(SCC(=O)O)cc(C(=O)c4cc(F)ccc4O)cn3c(=O)c2c1C | 18.6% (inactive) | 
38 | CCOC(=O)c1cn2nc(Oc3cccc(F)c3)ccc2n1 | 4.6% (inactive) | 
39 | Cn1c(/C=C/c2cccc([N+](=O)[O-])c2)nc2ccccc2c1=O | -20.2% (inactive) | 
40 | COc1cc(C2CC(=O)N3CN(c4ccccc4C)CSC3=C2C#N)cc(OC)c1OC (stereo unspecified) | 90.6% (inactive) | 32.6
41 | COc1cccc(C(=O)Nc2ccc3c(c2)C(=O)NC3=O)c1 | 11.6% (inactive) | 
42 | Cc1oc(-c2ccccc2F)nc1CS(=O)(=O)CC(=O)N1CCCCCC1 | -4.2% (inactive) | 
43 | COc1cccc(N=c2oc3ccccc3cc2-c2nc3ccccc3[nH]2)c1 | 17.1% (inactive) | 
44 | O=C(Nc1ccc(S(=O)(=O)N2CCOCC2)cc1)c1ccc(S(=O)(=O)N2CCOCC2)cc1 | 7.3% (inactive) | 
45 | COc1cc(C2c3c([nH]c(=O)[nH]c3=O)Nc3ccc4ccccc4c32)cc(OC)c1OC (stereo unspecified) | 82.8% (active) | 
46 | CCOc1ccc(C(=O)NC(=S)NCCCN2CCOCC2)cc1 | -2.3% (inactive) | 
47 | CCc1nc(NCCN2CCOCC2)c(C#N)c2c1CCCC2 | 9.8% (inactive) | 
48 | COC(=O)c1c(NC(=O)COC(=O)c2ccc(NC(=O)CC#N)cc2)sc2c1CCCCC2 | 78.4% (active) | 
49 | CCc1nnc(N/N=C/c2c(C)[nH]c3ccccc23)n1N | 55.5% (active) | 
50 | CCOC(=O)c1ccc(N2C(=O)c3n[nH]c(-c4ccco4)c3C2c2cccc([N+](=O)[O-])c2)cc1 (stereo unspecified) | 27.2% (inactive) | 

Row | Compound | inhibition | inhibition [1] [%]
51 | N#Cc1cnc(NOCc2ccc(Cl)cc2)nc1 | 9.4% (inactive) | 
52 | CCOc1ccc(NC(=O)NC(=O)N(C)S(=O)(=O)c2ccc(C)cc2)cc1 | 8.1% (inactive) | 
53 | Cc1ccc(Nc2nc(=O)c3cccnc3s2)c(Br)c1 | -13% (inactive) | 
54 | COc1ccc(C(=O)/C=C/C(=O)N(CC(=O)NC2CCCCC2)Cc2ccc(F)cc2)c(O)c1 | 37.7% (inactive) | 
55 | CC(C)CC(NC(=O)c1ccccc1)C(=O)N/N=C/c1ccco1 (stereo unspecified) | 3.7% (inactive) | 
56 | O=c1cc2c(=O)oc3cc(O)c(O)oc3c2c(O)c1O | 70% (active) | 
57 | CCc1ccc2[nH]c(C(=O)Nc3ccc(Br)c(C)n3)cc2c1 | 5.3% (inactive) | 
58 | CCc1ccc(C(=O)NNc2ccc(Cl)cc2)cc1 | -10.8% (inactive) | 
59 | CCc1ccccc1NS(=O)(=O)c1cccc2nsnc12 | 4.2% (inactive) | 
60 | Cc1c(NC(=O)CN2CCN(c3ccc([N+](=O)[O-])cc3)CC2)c(=O)n(-c2ccccc2)n1C | 1.5% (inactive) | 
61 | C=C1CCC[C@]2(C)C[C@H]3OC(=O)C(CN(Cc4ccc(OC)c(OC)c4)CC(C)O)[C@H]3CC12 (stereo partly specified) | 6.9% (inactive) | 
62 | O=C(Nc1ccc(Cl)cc1)N1CCOC12CCCCC2 | -2.6% (inactive) | 
63 | COc1ccc(-c2nnc(SCC(=O)NC(=O)NCc3ccccc3)o2)cc1 | 55.3% (active) | 
64 | O=C(NC(=S)Nc1cccc(S(=O)(=O)NC2=NCCC2)c1)c1cc(-c2ccco2)nc2ccccc12 | 61% (inactive) | 23.6
65 | CCCNC(=O)OC[C@H]1O[C@H](CCO/N=C/c2ccc(C(=O)N3[C@H](c4ccc(C)cc4)[C@@H](C)CC[C@H]3C(=O)OC)cc2)C=C[C@@H]1Oc1ccc(OC)cc1 | 6.9% (inactive) | 
66 | CN1CCN(c2c(F)cc3c(=O)c(C(=O)O)cn4c3c2OCN4C)CC1 | 33.2% (inactive) | 
67 | O=C(Nc1ccc(N2CCOCC2)cc1)Nc1ccc2nc(-c3ccco3)c(-c3ccco3)nc2c1 | 48.8% (inactive) | 
68 | O=C(COc1ccccc1Cl)Nc1ccc(CN2CCOCC2)cc1 | -4.3% (inactive) | 
69 | NS(=O)(=O)c1ccc(NCc2c(F)cccc2Cl)cc1 | -1.1% (inactive) | 
70 | CCOC(=O)c1ccc(N=c2scc(C)n2CC)cc1 | 3.7% (inactive) | 
71 | CCOc1ccc(C(=O)NCC(=O)OCC(=O)c2ccc3c(c2)-c2ccccc2C3)cc1 | 18.8% (inactive) | 
72 | Cn1nc(-c2ccccc2)cc1NC(=O)Nc1ccc(F)cc1 | -0.7% (inactive) | 
73 | O=C(Nc1ccc(F)cc1)Nc1nnc(-c2ccncc2)s1 | 50.5% (inactive) | 37.8
74 | O=C1N=C(N2CCN(c3ccccc3)CC2)S/C1=C\c1ccco1 | 37.7% (inactive) | 
75 | COc1cc(C2CC(=O)N3CN(Cc4ccccc4)CSC3=C2C#N)ccc1OCc1ccccc1 (stereo unspecified) | 82.7% (inactive) | 44.4

Row | Compound | inhibition | inhibition [1] [%]
76 | CC(=O)Nc1ccc(OCCOc2ccc(/C=C3\C(=N)N4N=C(C)SC4=NC3=O)cc2)cc1 | 24.7% (inactive) | 
77 | Cc1ccc(S(=O)(=O)N(C)CC(=O)OCC(=O)N2CCCC2=O)cc1 | -12.9% (inactive) | 
78 | COc1ccccc1N1CCN(C(=O)c2ccc3nc(-c4ccco4)c(-c4ccco4)nc3c2)CC1 | 70% (active) | 
79 | COCCNC(=O)/C(C#N)=C/c1ccc(OCc2ccccc2)cc1 | -5.6% (inactive) | 
80 | NC(=O)COC(=O)c1cc(-c2ccco2)nc2ccccc12 | 14.1% (inactive) | 
81 | Cc1cc(C)cc(NC(=S)NCc2cccnc2)c1 | -3.3% (inactive) | 
82 | CCOc1cc(C2CC(=O)NC(SCC)=C2C#N)ccc1O (stereo unspecified) | 5.2% (inactive) | 
83 | COc1ccc(N2CCN(CCNC(=O)Nc3cccc(C)c3C)CC2)cc1 | 0.6% (inactive) | 
84 | CC1CCN(C(=O)C2CCCN(S(=O)(=O)c3cccc4nsnc34)C2)CC1 (stereo unspecified) | 5.2% (inactive) | 
85 | COc1cccc(OC)c1C(=O)Nc1cccnc1 | -4.9% (inactive) | 
86 | COc1ccccc1S(=O)(=O)Cc1ccc(C(=O)N2CCCC2)o1 | 0.3% (inactive) | 
87 | COc1ccc2nc3cccc(OC)c3nc2c1 | 61.8% (active) | 
88 | COc1cccc(NS(=O)(=O)c2ccc3c(c2)C2C=CCC2C(c2ccc(C(=O)O)cc2)N3)c1 (stereo unspecified) | 56.4% (active) | 55
89 | COCC(=O)NNC(=O)c1ccccc1OC | -3.5% (inactive) | 
90 | Cc1[nH]n(-c2ccccc2)c(=S)c1C=Nc1ccc([N+](=O)[O-])cc1 | 67% (active) | 
91 | O=C(CCC(=O)N(CC(=O)NC1CCCCC1)Cc1ccccc1)Nc1ccccn1 | -13% (inactive) | 
92 | CN(C)c1cccc(C(=O)OCC(=O)NC2CCCC2)c1 | 2.1% (inactive) | 
93 | Nc1c(C(=O)Nc2ccccc2)sc2nc3c(c(-c4ccco4)c12)CCC3 | 29.5% (inactive) | 
94 | O=C(OCc1nnc(-c2ccc(Cl)cc2)o1)c1ccncc1 | 7.7% (inactive) | 
95 | COc1ccc(S(=O)(=O)N2c3cc(C)ccc3OCC2C(C)(C)C)cc1 (stereo unspecified) | -0.4% (inactive) | 
96 | Cc1ccc(NC(=O)c2nsc(Cl)c2Cl)cc1 | 18.9% (inactive) | 
97 | Cc1cccc(N=C2NC(=O)/C(=C/C=C/c3ccco3)S2)c1 | 57.2% (inactive) | 31.3
98 | CC1=CC(C)(C)N(C)C(=O)N1c1ccc(Cl)cc1 | -2.6% (inactive) | 
99 | COc1ccc2c(Cl)c(C(=O)NN)sc2c1 | 8.1% (inactive) | 
100 | CC(=O)Nc1cc2c3c(c1)CCN3C(=O)CC2 | 0.4% (inactive) | 
